# According to PubChem BioAssay:
# Unmarked numbers belong to inactive results. Active and inactive are the calls of the source.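 How the source made its calls, unless noted: active means mean inhibition above 46.68%, the untreated control wells mean plus 3 SD; inactive means the rest.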
# Experiments:
# [1] = target: Nuclear receptor coactivator 3 (Homo sapiens) (UniProt Q9Y6Q9); experiment: SRC3 coactivator transcriptional activity inhibitors, confirmation, cell-based, luminescence, quadruplicate (AID 588792;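 active means mean inhibition over 43.08%, the solvent-only control mean plus 3 SD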;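 further: 0% = DMSO treated cells and 100% = gossypol at 36 µM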); conditions: HEK293 GAL4-SRC3 luciferase reporter, at 3.6 µM, hits give high values
# [2] = system: transactivating tegument protein VP16 (Human herpesvirus 1), Gal4-VP16 luciferase reporter; experiment: VP16 transactivation inhibitors, counter-screen for SRC3 inhibitor project, cell-based, luminescence, high throughput (AID 588794; in the data active means inhibition above about 30%); conditions: mammalian cells, VP16-driven luciferase reporter luminescence; at 3.6 µM; hits give high values
# [3] = target: Nuclear receptor coactivator 1 (Homo sapiens) (UniProt Q15788); experiment: SRC1 coactivator transcriptional activity inhibitors, confirmation, cell-based, luminescence, quadruplicate (AID 588820); conditions: HEK293 GAL4-SRC1 luciferase reporter, at 3.6 µM, hits give high values;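 further: 0% = DMSO wells and 100% = gossypol 36 µM treated wells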
# Sequence of Nuclear receptor coactivator 1 (Homo sapiens) (Q15788 whole entry, looked up, the tested form may be a part): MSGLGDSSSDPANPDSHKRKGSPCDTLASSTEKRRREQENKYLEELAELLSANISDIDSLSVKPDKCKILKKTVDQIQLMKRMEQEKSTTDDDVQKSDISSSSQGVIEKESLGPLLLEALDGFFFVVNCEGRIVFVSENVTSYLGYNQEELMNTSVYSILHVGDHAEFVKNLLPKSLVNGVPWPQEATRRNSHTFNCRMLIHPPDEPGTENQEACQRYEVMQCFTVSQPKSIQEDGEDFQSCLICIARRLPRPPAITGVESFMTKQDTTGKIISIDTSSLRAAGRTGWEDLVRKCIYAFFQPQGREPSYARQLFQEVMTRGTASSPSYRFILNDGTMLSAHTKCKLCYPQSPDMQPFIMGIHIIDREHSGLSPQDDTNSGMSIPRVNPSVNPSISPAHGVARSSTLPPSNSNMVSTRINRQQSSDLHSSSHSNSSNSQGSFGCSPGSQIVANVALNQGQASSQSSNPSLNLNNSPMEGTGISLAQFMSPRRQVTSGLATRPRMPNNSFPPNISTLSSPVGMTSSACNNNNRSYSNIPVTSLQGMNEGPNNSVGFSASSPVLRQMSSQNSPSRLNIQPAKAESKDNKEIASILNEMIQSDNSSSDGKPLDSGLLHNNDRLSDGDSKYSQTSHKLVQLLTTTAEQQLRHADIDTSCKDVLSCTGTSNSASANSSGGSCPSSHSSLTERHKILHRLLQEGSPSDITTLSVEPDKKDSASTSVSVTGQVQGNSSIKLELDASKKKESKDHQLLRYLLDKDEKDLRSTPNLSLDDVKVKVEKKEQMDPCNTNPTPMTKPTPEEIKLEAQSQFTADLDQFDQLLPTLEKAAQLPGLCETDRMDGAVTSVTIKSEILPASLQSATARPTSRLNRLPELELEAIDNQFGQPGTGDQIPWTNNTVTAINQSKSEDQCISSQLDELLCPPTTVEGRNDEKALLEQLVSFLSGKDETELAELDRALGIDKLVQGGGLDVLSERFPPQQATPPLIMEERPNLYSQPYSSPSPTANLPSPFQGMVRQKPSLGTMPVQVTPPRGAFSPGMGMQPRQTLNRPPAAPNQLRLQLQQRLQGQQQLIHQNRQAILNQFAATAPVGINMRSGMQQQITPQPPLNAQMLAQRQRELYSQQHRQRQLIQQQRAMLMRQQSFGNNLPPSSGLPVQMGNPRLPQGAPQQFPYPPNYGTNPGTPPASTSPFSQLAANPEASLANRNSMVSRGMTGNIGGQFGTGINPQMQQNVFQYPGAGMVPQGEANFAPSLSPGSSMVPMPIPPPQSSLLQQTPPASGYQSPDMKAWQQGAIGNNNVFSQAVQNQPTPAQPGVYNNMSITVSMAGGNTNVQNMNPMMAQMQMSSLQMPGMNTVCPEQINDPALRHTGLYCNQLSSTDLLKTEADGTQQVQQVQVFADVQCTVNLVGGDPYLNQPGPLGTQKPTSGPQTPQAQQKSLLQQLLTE
# [4] = VP16 transactivation inhibitors, counter-screen for SRC1 inhibitor project, cell-based, luminescence, high throughput (AID 588824; in the data active means inhibition above about 25%); conditions: cell-based VP16 transactivation luciferase luminescence; at 3.6 µM; hits give high values
# [5] = StAR promoter reporter inhibitors, counter-screen for LRH-1 inverse agonist project, cell-based, luminescence, high throughput (AID 651611; in the data active means inhibition above about 28%); conditions: StAR promoter luciferase reporter counterscreen, at 3.6 µM, hits give high values
# [6] = target: Nuclear receptor subfamily 5 group A member 2 (Homo sapiens) (UniProt O00482); experiment: LRH-1 (NR5A2) inverse agonists, retest, confirmation, cell-based, luminescence (AID 651613; in the data active means inhibition above about 42%;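 further: HEK293T cells co-transfected with LRH-1 and StAR promoter luciferase reporter; 0% = vehicle wells and 100% = parental cells lacking receptor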); conditions: cell-based LRH-1 luciferase reporter, inverse agonism; at 3.6 µM; hits give high values
# Sequence of Nuclear receptor subfamily 5 group A member 2 (Homo sapiens) (O00482 whole entry, looked up): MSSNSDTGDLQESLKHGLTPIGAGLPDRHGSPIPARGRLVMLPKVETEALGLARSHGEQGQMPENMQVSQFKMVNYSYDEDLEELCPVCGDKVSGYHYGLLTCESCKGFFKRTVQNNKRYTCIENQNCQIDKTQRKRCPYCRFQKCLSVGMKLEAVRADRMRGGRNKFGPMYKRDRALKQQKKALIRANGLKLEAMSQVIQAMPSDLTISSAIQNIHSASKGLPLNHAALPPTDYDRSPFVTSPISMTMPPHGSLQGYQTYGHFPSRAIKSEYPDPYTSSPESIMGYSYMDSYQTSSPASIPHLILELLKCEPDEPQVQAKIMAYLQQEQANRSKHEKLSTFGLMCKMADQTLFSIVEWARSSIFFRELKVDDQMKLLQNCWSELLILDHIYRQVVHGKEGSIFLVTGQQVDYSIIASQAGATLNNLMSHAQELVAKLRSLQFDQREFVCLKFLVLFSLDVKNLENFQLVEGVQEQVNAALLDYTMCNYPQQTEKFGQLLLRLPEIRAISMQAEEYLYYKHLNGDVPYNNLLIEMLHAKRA
# [7] = target: Steroidogenic factor 1 (Homo sapiens) (UniProt Q13285); experiment: SF1 (NR5A1) inverse agonists, counter-screen for LRH-1 inverse agonist project, cell-based, luminescence, high throughput (AID 651614; in the data active means inhibition above about 44%;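 further: cells cotransfected with StAR promoter reporter and SF1 expression vector; 0% = vehicle on cells with receptor and 100% = vehicle on cells lacking receptor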); conditions: cell-based SF1 luciferase reporter, at 3.6 µM, hits give high values
# Sequence of Steroidogenic factor 1 (Homo sapiens) (Q13285 whole entry, looked up, the tested form may be a part): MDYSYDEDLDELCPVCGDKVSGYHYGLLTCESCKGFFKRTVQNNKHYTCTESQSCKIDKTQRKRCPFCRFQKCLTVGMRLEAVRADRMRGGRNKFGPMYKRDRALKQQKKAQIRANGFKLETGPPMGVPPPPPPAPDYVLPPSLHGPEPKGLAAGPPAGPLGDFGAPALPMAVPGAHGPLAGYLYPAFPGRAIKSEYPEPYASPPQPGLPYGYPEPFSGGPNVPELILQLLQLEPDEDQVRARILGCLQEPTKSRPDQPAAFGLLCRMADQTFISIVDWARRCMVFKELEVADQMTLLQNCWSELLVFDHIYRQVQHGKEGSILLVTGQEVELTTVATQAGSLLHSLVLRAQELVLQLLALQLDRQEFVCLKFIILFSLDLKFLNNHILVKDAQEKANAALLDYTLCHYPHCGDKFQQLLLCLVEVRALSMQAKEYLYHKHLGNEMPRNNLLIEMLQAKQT
# [8] = VP16 transactivation reporter inhibitors, counter-screen for LRH-1 inverse agonist project, cell-based, luminescence, high throughput (AID 651615; in the data active means inhibition above about 33%); conditions: Gal4-VP16 luciferase reporter cells, at 3.6 µM, hits give high values
# [9] = system: transactivating tegument protein VP16 (Human herpesvirus 1); experiment: VP16 transactivation reporter inhibitors, counter-screen for SRC2 inhibitor project, cell-based, luminescence, single concentration (AID 652007; in the data active means inhibition above about 36%); conditions: cell-based VP16 transactivation luciferase reporter, at 8.9 µM, hits give high values
# [10] = target: Nuclear receptor coactivator 2 (Homo sapiens) (UniProt Q15596); experiment: SRC2 coactivator transcriptional activity inhibitors, confirmation, cell-based, luminescence, HEK293, triplicate (AID 652008;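 active means mean inhibition above 46.5%, the solvent-only control mean plus 3 SD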;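 further: 0% = DMSO-treated cells and 100% = Gossypol at 36 µM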); conditions: HEK293 GAL4-SRC2 luciferase reporter, at 8.9 µM, hits give high values
# Sequence of Nuclear receptor coactivator 2 (Homo sapiens) (Q15596 whole entry, looked up, the tested form may be a part): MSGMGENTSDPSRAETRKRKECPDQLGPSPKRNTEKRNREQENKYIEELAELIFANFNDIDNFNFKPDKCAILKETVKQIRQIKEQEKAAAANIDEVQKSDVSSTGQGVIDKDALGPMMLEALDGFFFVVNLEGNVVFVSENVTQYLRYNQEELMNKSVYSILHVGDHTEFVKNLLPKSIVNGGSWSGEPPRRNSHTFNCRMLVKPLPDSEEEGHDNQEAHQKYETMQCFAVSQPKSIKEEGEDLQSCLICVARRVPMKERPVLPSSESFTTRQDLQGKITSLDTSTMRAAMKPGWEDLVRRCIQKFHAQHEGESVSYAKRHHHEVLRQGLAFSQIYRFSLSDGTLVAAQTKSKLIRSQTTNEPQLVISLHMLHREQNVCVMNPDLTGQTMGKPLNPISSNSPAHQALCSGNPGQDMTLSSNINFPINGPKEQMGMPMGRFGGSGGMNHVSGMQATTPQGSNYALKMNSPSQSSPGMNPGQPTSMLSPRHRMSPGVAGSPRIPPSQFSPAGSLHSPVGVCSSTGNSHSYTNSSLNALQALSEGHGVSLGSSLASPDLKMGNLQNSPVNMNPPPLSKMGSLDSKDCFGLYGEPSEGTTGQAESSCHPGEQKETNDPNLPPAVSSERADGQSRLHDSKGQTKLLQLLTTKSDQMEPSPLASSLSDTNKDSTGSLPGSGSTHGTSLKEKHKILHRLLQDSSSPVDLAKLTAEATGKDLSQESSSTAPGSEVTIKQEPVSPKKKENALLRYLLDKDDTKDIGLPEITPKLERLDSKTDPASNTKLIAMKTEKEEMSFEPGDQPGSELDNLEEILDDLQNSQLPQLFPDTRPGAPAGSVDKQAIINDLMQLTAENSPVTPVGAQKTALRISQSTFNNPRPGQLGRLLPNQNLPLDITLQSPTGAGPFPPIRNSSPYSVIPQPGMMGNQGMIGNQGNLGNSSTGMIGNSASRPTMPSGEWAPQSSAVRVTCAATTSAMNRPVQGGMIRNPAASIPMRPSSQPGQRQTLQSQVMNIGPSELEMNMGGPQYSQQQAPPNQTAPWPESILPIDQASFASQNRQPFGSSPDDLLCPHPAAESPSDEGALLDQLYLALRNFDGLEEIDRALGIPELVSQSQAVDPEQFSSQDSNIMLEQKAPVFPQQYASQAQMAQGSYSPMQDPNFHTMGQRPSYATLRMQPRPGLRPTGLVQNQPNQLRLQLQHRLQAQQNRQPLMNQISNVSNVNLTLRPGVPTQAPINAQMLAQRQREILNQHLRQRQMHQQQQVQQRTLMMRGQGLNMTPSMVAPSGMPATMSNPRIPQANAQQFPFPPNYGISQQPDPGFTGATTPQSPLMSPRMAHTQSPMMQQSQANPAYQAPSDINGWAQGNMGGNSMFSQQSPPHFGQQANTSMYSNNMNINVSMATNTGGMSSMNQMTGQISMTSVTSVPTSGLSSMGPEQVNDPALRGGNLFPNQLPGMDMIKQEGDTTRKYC
Structure (SMILES),inhibition [1],inhibition [2],inhibition [3],inhibition [4],inhibition [5],inhibition [6],inhibition [7],inhibition [8],inhibition [9],inhibition [10]
CC(C)(C)c1ccc(-c2noc(CCC(N)=O)n2)cc1,65.2% (active),51.9% (active),59.7% (active),56.7% (active),58.9% (active),70% (active),60.8% (active),58.4% (active),83.6% (active),94.2% (active)
CCOc1c(Br)cc(CNc2ccc3c(c2)OCCO3)cc1OC,14.5%,8.55%,-25.8%,9.33%,3.55%,3.36%,19.9%,26.2%,-28.8%,21.9%
O=C(CN1C(=O)c2ccccc2S1(=O)=O)c1ccc(Cl)cc1Cl,65.8% (active),71.5% (active),8.08%,62.5% (active),67.9% (active),55.3% (active),73% (active),57.4% (active),81.2% (active),83.7% (active)
CCCS(=O)(=O)c1cnc(C2COc3ccccc3O2)nc1N (stereo not given),61.5% (active),44.9% (active),18.9%,33.6% (active),43.2% (active),2.93%,36.5%,23.1%,37.2% (active),75% (active)
C[C@@H](C(=O)Nc1ccc2c(c1)OCCO2)n1c(=O)[nH]c2ccccc2c1=O,34.5%,-0.03%,-4.84%,-17.6%,-11.4%,-28.3%,20.2%,-18.1%,3.58%,68.7% (active)
O=C(/C=C/Nc1ccccc1Br)c1ccccn1,48.5% (active),32.8% (active),10.4%,33.1% (active),58.2% (active),42.5% (active),62.7% (active),36.1% (active),64.9% (active),82.7% (active)
CCCN(CCC)C1=CC(=[N+]2CCCC2)CC(C)(C)C1,25.5%,56.8% (active),36.1%,55.3% (active),38.3% (active),106% (active),78.8% (active),86.6% (active),29%,18.8%
Cc1cc(C(=O)CSc2ccc(F)cc2)cc(C)c1OC(=S)N(C)C,41.6%,43.6% (active),2.12%,-8.86%,-28.6%,-65.3%,-23.4%,-17.3%,22.6%,65.7% (active)
Cc1c(/C(O)=C2/C(=O)C(=O)N(CCN3CCOCC3)C2c2ccccn2)cnn1-c1ccccc1 (stereo not given),62.5% (active),41.7% (active),54.5% (active),26.1% (active),68.9% (active),24.3%,75.2% (active),12.3%,68.5% (active),83.4% (active)
C(=NN1CCCCCC1)c1ccc2ccccc2n1,88.6% (active),82.8% (active),68.3% (active),72.1% (active),87.8% (active),67% (active),87% (active),70.8% (active),92.4% (active),94.9% (active)
NC(=O)c1cc2ccncc2c2ccccc12,80.3% (active),64.8% (active),78.5% (active),59.3% (active),42.8% (active),62.1% (active),58.1% (active),77.2% (active),20.5%,68.9% (active)
Cc1cc(C(=O)Nc2ccc(Cl)cc2)c(C)n1-c1ccccc1,74.9% (active),69.7% (active),60.1% (active),50.3% (active),70% (active),38%,71.7% (active),55.4% (active),82.5% (active),85.7% (active)
Cc1cc(C2=NNC(=NC3CC3)SC2)c(C)n1-c1ccccc1F,84.8% (active),88.3% (active),78.7% (active),80.7% (active),92% (active),79.6% (active),91.1% (active),79.1% (active),93.6% (active),97% (active)
Cc1ccc(C(=O)O/N=C(\N)c2ccccn2)c(C)c1,60% (active),42.3% (active),15%,28.9% (active),33.2% (active),9.46%,36.5%,13.6%,71.3% (active),86% (active)
CCOc1ccc(-c2noc(CCC(=O)O)n2)cc1,18.2%,15.1%,18.5%,5%,27.3%,38.4%,23.1%,23.4%,71.3% (active),86.1% (active)
O=C(Nc1nc2ccccc2[nH]1)c1ccccc1F,27.6%,19.6%,-26.7%,11.2%,-0.87%,-32.3%,13.5%,-10.4%,43.9% (active),67.2% (active)
